Experimental data: the supplement of paper PMC11732987, “Enantioselective OTUD7B fragment discovery through chemoproteomics screening and high-throughput optimisation” (Communications Chemistry, 2025)

Tests used:
Test in all cases: log2 ratio of Biotin-Ahx-Ub-VS probe labelling (fragment/DMSO); higher = less target engagement (more negative = stronger competition), active = hit call of the paper (q ≤ 0.05, log2 ratio ≤ -1)
Conditions in all cases: compound concentration: 200 uM; treatment time: 3 h
USP9X = USP9X (UniProt Q93008)
Summary of the method: (§1)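 HEK293T lysate (495 µg per sample, in Tris/CHAPS/IGEPAL buffer with protease inhibitors) was treated in triplicate with fragment at 200 µM or with DMSO for 3 h. It was then treated with Biotin-Ahx-Ub-VS (0.5 µM final) for 1 h. Labelled DUBs were NeutrAvidin-enriched, digested with LysC and trypsin, and run by diaPASEF LC-MS/MS. Spectronaut label-free quantities were global-median-normalised. Values are average log2 ratios fragment/DMSO by unpaired t-test, using proteins with ≥2 unique peptides.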

UniProt O00487 = molecular target: UniProt O00487
Summary of the method: as §1

UniProt O00507 = molecular target: UniProt O00507
Summary of the method: as §1

UniProt P51784 = molecular target: UniProt P51784
Summary of the method: as §1

UniProt Q5T2D3 = molecular target: T1, UniProt Q5T2D3
T1 sequence (whole entry): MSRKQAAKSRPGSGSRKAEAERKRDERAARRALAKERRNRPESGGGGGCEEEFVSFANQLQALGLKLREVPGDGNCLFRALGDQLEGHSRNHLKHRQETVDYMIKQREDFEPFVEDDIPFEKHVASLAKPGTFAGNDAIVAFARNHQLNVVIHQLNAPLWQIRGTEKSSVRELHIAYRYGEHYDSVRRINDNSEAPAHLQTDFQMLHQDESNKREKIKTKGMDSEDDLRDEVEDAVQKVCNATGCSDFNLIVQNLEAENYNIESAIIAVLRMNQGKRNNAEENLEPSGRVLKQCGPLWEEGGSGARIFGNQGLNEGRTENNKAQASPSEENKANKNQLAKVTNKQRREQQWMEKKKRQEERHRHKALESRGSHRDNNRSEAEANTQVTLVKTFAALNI
Summary of the method: as §1

UniProt Q8TE49 = molecular target: T2, UniProt Q8TE49
T2 sequence (whole entry): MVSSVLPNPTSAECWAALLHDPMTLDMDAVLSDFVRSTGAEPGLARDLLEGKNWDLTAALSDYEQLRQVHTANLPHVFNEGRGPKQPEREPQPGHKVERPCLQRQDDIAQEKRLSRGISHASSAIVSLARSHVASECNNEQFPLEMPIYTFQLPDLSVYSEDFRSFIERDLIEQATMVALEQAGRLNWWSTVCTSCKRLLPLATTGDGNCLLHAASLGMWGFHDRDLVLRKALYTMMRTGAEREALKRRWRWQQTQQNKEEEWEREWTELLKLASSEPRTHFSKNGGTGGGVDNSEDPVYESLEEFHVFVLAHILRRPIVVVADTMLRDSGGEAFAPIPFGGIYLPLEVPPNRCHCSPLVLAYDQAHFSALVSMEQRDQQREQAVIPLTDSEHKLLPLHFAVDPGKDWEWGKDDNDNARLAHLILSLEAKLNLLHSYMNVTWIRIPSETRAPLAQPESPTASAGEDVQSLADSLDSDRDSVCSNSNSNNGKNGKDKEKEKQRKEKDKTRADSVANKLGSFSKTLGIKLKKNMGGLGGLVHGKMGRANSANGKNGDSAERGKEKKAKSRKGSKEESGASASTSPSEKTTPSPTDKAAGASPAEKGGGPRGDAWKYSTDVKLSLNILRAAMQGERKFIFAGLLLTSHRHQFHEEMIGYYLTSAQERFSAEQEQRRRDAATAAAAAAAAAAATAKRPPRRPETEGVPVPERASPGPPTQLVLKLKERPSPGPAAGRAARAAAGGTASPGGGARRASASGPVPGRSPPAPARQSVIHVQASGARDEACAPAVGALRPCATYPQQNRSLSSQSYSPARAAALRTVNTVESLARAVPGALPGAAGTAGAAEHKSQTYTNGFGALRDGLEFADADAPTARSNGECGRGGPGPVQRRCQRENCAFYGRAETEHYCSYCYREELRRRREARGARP
Summary of the method: as §1

UniProt Q9P2H5 = molecular target: T3, UniProt Q9P2H5
T3 sequence (whole entry): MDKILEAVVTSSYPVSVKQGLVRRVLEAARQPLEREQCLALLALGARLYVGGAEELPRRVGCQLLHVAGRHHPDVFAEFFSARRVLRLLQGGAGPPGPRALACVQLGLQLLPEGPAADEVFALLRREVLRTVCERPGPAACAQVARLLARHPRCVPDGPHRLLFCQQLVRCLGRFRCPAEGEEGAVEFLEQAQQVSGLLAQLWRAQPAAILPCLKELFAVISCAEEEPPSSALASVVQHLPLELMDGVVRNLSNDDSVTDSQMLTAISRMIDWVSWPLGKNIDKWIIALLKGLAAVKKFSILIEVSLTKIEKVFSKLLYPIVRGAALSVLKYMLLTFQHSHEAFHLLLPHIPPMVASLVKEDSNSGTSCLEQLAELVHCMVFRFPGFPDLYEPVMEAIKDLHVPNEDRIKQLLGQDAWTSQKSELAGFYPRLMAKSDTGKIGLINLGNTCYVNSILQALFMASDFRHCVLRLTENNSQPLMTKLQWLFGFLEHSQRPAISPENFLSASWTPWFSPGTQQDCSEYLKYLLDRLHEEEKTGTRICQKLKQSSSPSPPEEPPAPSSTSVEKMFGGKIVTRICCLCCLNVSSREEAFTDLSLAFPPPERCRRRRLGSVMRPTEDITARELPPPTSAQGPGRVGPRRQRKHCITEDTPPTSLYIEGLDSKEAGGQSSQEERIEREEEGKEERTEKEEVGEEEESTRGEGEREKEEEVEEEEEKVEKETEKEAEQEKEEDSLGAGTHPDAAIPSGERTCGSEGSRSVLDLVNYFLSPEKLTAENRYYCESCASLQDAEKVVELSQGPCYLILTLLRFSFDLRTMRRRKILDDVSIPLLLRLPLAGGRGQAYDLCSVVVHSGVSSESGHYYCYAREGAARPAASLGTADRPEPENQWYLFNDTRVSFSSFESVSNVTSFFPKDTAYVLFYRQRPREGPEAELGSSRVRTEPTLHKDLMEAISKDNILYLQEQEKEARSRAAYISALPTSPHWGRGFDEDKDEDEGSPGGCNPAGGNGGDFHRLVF
Summary of the method: as §1

UniProt Q9UGI0 = molecular target: T4, UniProt Q9UGI0
T4 sequence (whole entry): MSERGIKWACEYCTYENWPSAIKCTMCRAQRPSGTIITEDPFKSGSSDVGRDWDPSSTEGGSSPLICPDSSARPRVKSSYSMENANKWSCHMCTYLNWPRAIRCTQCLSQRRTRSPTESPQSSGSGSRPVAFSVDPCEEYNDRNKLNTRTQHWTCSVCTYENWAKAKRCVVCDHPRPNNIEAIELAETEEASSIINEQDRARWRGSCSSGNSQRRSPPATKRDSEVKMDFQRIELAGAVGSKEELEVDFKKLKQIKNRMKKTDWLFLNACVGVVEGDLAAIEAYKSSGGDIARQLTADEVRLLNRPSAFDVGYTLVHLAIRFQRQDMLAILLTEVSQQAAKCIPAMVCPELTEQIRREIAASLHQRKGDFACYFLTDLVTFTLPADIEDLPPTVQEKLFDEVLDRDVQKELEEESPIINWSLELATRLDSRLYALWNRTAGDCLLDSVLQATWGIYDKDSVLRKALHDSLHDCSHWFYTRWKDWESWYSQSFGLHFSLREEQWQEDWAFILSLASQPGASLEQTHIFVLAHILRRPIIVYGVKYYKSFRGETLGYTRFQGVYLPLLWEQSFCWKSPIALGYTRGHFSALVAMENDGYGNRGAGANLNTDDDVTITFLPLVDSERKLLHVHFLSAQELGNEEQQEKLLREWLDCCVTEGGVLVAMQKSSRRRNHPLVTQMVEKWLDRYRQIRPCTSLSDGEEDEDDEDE
Summary of the method: as §1

YOD1 = molecular target: T5, YOD1 (UniProt Q5VVQ6)
T5 sequence (whole entry): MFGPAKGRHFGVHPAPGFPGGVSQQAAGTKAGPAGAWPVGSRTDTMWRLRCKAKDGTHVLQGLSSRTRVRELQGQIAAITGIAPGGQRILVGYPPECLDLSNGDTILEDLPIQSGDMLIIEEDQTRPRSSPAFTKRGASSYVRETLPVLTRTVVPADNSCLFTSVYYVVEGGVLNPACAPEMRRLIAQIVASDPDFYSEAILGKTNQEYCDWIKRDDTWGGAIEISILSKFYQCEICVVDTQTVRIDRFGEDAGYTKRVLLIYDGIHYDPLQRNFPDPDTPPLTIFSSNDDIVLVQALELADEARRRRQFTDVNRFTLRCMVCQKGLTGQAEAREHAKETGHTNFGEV
Summary of the method: as §1

Measured: log2 ratio of Biotin-Ahx-Ub-VS probe labelling

USP9X, sequence (Q93008 whole entry, the tested form may be a part): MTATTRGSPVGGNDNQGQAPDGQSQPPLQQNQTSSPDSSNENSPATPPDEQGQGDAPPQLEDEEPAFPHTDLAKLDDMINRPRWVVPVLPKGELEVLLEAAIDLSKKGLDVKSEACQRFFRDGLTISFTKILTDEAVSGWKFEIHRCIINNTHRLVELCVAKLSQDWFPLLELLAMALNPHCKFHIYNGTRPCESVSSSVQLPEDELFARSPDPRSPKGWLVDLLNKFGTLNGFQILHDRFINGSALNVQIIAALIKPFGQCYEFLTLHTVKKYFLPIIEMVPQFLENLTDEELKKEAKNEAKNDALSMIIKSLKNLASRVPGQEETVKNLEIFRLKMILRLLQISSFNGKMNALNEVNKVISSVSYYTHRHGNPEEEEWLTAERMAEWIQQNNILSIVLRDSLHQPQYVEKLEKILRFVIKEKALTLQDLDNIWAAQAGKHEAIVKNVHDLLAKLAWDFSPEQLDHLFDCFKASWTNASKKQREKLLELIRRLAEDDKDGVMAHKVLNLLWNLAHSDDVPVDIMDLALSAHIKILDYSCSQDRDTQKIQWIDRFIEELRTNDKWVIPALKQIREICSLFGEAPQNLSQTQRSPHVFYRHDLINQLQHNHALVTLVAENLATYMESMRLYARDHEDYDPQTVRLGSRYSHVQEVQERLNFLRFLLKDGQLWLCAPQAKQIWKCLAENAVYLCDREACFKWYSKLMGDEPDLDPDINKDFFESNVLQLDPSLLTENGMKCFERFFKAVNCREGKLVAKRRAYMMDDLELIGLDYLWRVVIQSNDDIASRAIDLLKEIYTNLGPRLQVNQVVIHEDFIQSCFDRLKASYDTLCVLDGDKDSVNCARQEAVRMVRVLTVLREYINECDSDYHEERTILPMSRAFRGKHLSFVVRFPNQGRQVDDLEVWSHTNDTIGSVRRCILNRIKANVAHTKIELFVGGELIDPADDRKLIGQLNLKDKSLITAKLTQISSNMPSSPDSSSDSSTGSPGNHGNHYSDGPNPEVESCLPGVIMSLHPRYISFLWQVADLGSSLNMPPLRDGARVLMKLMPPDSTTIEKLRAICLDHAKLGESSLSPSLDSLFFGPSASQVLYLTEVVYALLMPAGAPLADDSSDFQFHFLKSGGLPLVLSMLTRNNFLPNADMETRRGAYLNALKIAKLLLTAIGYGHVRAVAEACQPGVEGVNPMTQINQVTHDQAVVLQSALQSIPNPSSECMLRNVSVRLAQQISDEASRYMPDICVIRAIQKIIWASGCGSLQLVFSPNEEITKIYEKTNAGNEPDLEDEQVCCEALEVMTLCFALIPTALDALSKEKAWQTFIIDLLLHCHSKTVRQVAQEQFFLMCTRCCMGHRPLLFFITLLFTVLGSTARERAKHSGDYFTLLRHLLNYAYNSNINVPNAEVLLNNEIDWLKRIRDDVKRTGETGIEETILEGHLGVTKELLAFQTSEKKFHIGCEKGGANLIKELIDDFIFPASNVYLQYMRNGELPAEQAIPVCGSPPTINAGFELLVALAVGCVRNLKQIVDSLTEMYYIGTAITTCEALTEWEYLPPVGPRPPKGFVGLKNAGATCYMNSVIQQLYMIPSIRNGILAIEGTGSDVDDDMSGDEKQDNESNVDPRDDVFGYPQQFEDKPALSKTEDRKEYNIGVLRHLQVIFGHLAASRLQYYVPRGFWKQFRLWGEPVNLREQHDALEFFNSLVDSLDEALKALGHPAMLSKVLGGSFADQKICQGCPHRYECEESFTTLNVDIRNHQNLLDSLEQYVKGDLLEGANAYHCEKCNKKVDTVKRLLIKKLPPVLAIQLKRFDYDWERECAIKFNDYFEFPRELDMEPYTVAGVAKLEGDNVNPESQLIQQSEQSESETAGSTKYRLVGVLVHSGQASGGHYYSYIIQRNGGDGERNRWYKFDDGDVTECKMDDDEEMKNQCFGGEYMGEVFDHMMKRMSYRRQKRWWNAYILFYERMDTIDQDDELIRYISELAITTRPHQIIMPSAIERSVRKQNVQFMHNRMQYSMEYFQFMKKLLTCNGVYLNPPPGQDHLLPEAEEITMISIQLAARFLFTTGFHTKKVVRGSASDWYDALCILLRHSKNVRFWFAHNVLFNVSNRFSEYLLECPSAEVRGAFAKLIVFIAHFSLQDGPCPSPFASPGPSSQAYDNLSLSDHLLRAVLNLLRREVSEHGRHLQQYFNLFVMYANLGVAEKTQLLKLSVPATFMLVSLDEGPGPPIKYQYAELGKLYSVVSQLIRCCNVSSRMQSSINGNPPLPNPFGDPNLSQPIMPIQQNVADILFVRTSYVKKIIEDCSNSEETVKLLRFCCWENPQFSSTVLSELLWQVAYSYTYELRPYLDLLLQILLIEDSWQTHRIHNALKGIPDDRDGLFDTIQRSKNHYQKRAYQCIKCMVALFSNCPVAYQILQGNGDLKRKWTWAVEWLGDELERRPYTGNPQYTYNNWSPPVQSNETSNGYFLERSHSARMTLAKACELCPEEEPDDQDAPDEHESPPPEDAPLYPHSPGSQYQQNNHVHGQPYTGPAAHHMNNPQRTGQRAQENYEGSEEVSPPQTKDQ
UniProt O00507, sequence (O00507 whole entry): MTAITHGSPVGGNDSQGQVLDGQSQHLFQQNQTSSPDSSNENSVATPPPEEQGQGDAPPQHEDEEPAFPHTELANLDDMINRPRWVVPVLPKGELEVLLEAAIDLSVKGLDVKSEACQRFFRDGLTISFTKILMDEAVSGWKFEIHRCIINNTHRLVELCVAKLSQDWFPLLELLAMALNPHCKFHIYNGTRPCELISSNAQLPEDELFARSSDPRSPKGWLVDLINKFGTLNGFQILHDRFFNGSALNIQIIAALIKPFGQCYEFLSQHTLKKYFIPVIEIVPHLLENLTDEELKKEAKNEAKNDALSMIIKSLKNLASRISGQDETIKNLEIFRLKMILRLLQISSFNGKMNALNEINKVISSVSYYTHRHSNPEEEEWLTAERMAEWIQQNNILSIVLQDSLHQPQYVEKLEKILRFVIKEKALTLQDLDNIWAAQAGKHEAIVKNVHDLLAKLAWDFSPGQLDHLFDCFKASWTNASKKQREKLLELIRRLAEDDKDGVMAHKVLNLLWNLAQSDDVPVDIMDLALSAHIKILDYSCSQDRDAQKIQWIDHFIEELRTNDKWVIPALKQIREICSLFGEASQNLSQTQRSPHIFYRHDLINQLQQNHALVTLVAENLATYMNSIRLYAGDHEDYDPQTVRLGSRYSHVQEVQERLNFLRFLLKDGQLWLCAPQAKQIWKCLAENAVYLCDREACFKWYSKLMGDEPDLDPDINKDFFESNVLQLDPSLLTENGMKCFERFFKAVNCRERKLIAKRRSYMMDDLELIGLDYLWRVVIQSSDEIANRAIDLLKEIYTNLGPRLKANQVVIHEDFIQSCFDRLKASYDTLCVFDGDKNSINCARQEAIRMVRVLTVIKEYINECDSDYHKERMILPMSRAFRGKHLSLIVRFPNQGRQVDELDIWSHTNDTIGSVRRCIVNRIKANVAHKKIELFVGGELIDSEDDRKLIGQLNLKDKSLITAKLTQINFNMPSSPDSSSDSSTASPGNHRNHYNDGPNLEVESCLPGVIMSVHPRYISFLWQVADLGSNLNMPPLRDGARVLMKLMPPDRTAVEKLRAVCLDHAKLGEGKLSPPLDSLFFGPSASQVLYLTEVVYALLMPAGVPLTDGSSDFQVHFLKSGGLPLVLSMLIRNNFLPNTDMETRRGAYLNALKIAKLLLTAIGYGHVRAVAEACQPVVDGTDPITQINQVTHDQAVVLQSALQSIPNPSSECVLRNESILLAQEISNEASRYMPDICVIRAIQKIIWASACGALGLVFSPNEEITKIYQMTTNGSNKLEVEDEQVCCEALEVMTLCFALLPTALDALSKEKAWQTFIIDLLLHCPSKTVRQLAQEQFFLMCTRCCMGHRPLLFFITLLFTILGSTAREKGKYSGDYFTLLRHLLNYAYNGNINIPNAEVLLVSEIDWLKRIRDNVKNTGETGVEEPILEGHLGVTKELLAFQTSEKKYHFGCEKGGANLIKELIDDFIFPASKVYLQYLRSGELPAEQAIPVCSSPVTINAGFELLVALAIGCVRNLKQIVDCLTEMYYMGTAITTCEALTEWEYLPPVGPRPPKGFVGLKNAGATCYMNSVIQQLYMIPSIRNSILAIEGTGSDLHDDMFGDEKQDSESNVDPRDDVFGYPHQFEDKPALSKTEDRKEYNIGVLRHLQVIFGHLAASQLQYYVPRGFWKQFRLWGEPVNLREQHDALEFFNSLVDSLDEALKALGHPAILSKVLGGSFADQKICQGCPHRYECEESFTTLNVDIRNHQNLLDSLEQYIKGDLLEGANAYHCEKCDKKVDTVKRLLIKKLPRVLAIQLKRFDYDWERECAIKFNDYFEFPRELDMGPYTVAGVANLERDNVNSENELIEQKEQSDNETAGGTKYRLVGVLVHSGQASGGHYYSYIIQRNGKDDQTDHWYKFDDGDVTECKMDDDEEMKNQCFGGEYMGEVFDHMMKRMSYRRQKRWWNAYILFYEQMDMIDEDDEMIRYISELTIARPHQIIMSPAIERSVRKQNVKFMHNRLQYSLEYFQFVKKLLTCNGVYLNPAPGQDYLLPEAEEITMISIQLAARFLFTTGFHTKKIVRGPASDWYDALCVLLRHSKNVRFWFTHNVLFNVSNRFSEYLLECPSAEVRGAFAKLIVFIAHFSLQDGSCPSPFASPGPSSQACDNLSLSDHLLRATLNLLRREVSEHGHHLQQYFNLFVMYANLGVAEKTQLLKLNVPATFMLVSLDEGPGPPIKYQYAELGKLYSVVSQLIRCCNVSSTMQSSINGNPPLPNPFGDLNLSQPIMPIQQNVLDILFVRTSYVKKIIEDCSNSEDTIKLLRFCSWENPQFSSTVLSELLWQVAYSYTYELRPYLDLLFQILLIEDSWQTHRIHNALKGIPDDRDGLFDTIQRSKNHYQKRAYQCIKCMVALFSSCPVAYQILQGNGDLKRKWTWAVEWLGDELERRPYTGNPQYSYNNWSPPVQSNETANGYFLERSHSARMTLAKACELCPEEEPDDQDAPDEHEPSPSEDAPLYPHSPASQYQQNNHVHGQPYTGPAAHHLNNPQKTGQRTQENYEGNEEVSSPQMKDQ

O=C(CCl)N1CCC(c2noc3cc(F)ccc23)CC1
active: UniProt Q9UGI0 -1.02
inactive: USP9X -0.201 | UniProt O00487 -0.0622 | UniProt O00507 -0.609 | UniProt P51784 0.00105 | UniProt Q5T2D3 -0.212 | UniProt Q8TE49 -0.807 | UniProt Q9P2H5 -0.0991 | YOD1 -0.0109
